High-throughput results: PubChem BioAssay, several laboratories
Mtb bLac sens: beta-lactam sensitization of Mtb H37Rv; inhibition, % at 25 µM; M. tuberculosis H37Rv growth with meropenem, percent inhibition; hit rate 0.27% among 330,000; call rule not given here;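 also: growth measured after seven days incubation then overnight dye step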
CCHF vOTU inh: CCHFV vOTU protease inhibition. Pep-AMC fluorescence. hit rate 0.55% among 370,000. inhibition, % at 11.5 µM; in the data active = inhibition above about 30%
Mtb hypoxia rep: reduces hypoxia-regulated biosensor signal in M. tuberculosis; M. tuberculosis hypoxia-regulated fluorescent reporter, fluorescence; fluorescence inhibition, % (concentration not given with the values); hit rate 0.1% among 300,000; in the data active = fluorescence inhibition mostly above about 23%, no sharp cut-off; inactive = mostly below about 17%
RecA splice inh: inhibitors of M. tuberculosis RecA intein splicing | hit rate 0.75% among 290,000 | inhibition, % (concentration not given with the values) | AID 2221 | cell-free RecA intein splicing, fluorescence | P9WHJ3; in the data active = inhibition above about 30%
PfHsp40 yeast: restores yeast growth despite PfHsp40 toxicity. AID 504582. hit rate 0.68% among 340,000. S. cerevisiae expressing PfHsp40, growth rescue, ATP luminescence. growth rescue, % at 12.5 µM; in the data active = growth rescue above about 28%, passing the limit was not always enough;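 also: yeast W303a lacking pdr1 and pdr3 grown in galactose medium; growth measured after three days at 30 °C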
A number is an active result; – = inactive; · = no result shown. A selection: hits, their analogues and other compounds. The true share with any hit is near 1.7%.

SMILES	Mtb bLac sens	CCHF vOTU inh	Mtb hypoxia rep	RecA splice inh	PfHsp40 yeast
O=[N+]([O-])c1ccc(-c2nnc(-c3ccccc3)c(NCCCO)n2)cc1	–	–	–	–	–
Cc1ccc(NC(=O)COc2cccc(/C=C3\SC(=S)N(CCC(=O)O)C3=O)c2)cc1Cl	–	–	–	30.6	–
c1ccc(-c2ccccc2-c2nc(-c3ccncc3)no2)cc1	–	–	·	–	32.3
O=C1NC[C@@H](Cc2cccc3ccccc23)N(CCc2cc(C(F)(F)F)cc(C(F)(F)F)c2)C1=O	–	–	·	–	44
O=c1oc(-c2ccccc2)cc(Cl)c1Cl	–	–	–	47	556
Cc1[nH]c2ccccc2c1C(=O)CN1CCN(C/C=C/c2ccccc2)CC1	–	–	·	–	–
CCc1sc(C(=O)Nc2nc(-c3ccccn3)cs2)cc1C	–	·	–	·	441.1
O=[N+]([O-])c1ccc(C=NNc2nc(N3CCCCC3)nc(N3CCCCC3)n2)cc1	·	·	–	·	·
COc1ccc(S(=O)(=O)N(CCc2ccccc2)CC(N)=O)cc1	–	–	–	–	104
CC1CCc2c(sc(N=Cc3cccnc3)c2C(N)=O)C1 (stereo unspecified)	·	·	–	·	·
COC(=O)c1cc(=O)n(-c2ccc(C(F)(F)F)cc2)[nH]1	–	–	–	–	190
COC(=O)c1ccc(C23CC4(C2)C(CN(Cc2ccc(-c5ccccc5)cc2)C4c2ccccc2)C3c2ccc(Cl)nc2)cc1 (stereo unspecified)	·	·	–	·	·
O=C(CC1NS(=O)(=O)OC2CCCCC12)c1ccccc1 (stereo unspecified)	·	·	–	·	·
COc1ccc(N=N/C(=C\O)C(=O)c2cccs2)cc1	–	–	–	–	477.7
O=C(OCc1nnc(-c2ccc(Cl)cc2)o1)c1ccc(O)cc1	–	–	–	–	–
CCOC(=S)SCC(=O)Nc1nc(-c2ccccc2)cs1	–	–	–	43	–
COC(=O)C(=N/Nc1ccccc1C(=O)OC)/C(C)=N/O	–	–	·	–	137
O=C1C(F)=CC(COC(c2ccccc2)(c2ccccc2)c2ccccc2)OC1n1cc(F)c(=O)[nH]c1=O (stereo unspecified)	·	–	·	·	153.8
O=C(NN=Cc1ccc(O)cc1O)c1ccccc1NS(=O)(=O)c1cccs1	–	–	–	·	70
O=C(O)/C=C/C(=O)N1N=C(c2ccco2)CC1c1ccco1 (stereo unspecified)	–	–	–	–	–
Cc1ccc(C=NNC(=O)c2nnn(-c3nonc3N)c2CN(C)C)s1	·	·	–	·	·
COc1ccc(-c2oc3ccccc3c2C#Cc2cncn2C)cc1	–	–	·	·	336.4
CCC(=NNC(=O)c1ccccc1O)c1c(C)[nH]n(-c2ccccc2)c1=O	·	·	–	·	·
COc1ccc(C2C(C#N)=C(N)Oc3c2c(C)nn3-c2ccccc2)cc1Cn1nc(C)c([N+](=O)[O-])c1C (stereo unspecified)	–	–	·	54	–
C=CCc1ccc(OCC(O)CN2CCCCC2)c(OC)c1 (stereo unspecified)	–	–	·	–	–
SMILES	Mtb bLac sens	CCHF vOTU inh	Mtb hypoxia rep	RecA splice inh	PfHsp40 yeast
O=C(/C=C/c1ccccc1)Nc1scc(-c2ccccc2)c1C(=O)O	·	–	–	–	51.0
CCCCCCOc1ccc(C(=O)n2cnc(N)n2)cc1	–	–	–	54	–
O=C1CC2c3c(cccc3CN1Cc1ccccc1F)CC(O)C2O (stereo unspecified)	·	·	–	·	·
O=C(NN=Cc1ccc([N+](=O)[O-])o1)c1ccccc1NS(=O)(=O)c1cccs1	·	·	–	·	·
S=C(Nc1cccc(Cl)c1)Nc1cccc2cnccc12	–	·	–	·	31
COC(=O)C1=C(c2ccc(OCc3ccccc3)cc2)CC2CCC1N2C(=O)NCCCc1ccccc1 (stereo unspecified)	·	·	–	·	·
CC1C/C(=C/c2ccncc2)C(=O)/C(=C/c2ccncc2)C1 (stereo unspecified)	–	–	·	–	50.5
NC(=O)CN1CCN(C(=O)Nc2ccccc2)CC1	–	–	·	–	75.8
CC(=NNC(=O)c1ccncc1)c1ccc(NC(=O)c2ccc(Cl)cc2)cc1	·	·	–	·	·
Cc1nn(-c2ccccc2)c2c1C(c1ccc(Br)s1)C(C#N)=C(N)O2 (stereo unspecified)	·	·	–	·	–
CS(=O)(=O)N(CCC(=O)O)Cc1ccccc1	–	–	·	–	77
CC(Cl)C(=O)NC(=O)NC12CC3CC(CC(C3)C1)C2 (stereo unspecified)	–	–	–	–	–
Cn1c(SCC(=O)NN=Cc2ccncc2)nc2ccccc21	·	·	–	·	·
O=C(O)C1CCCCC1C(=O)Nc1ncc([N+](=O)[O-])s1 (stereo unspecified)	·	·	–	·	·
